Test results: PubChem BioAssay (Tox21)
Active and inactive are the calls of the source. Where a call stands in place of a potency, no number is given. Calls follow the shape of the full dose curve.

biological target: Gonadotropin-releasing hormone receptor (Homo sapiens) (UniProt P30968); assay: Human gonadotropin-releasing hormone receptor (GnRHR) small molecule agonists, calcium flux assay in GnRHR-HEK293 cells (AID 1920063); settings: calcium flux fluorescence, agonist mode; series mostly up to 57.6 µM; also: nearly all actives have a fitted effect of over 35% in size
Sequence (P30968 whole entry, looked up): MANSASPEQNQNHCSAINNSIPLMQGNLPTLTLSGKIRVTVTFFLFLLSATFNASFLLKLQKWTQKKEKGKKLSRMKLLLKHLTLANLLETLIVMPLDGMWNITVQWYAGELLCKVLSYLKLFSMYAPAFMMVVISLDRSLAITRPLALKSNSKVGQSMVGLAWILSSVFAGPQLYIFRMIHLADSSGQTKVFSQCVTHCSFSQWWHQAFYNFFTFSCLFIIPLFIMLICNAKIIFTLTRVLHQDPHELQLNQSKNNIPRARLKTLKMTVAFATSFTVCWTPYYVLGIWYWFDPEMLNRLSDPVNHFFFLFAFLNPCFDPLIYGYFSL
From the text: National Center for Advancing Translational Sciences [NCATS]
Division of Preclinical Innovation [DPI]
U.S. Environmental Protection Agency [EPA]
National Institutes of Environmental Health Sciences [NIEHS]
National Toxicology Program [NTP]
U.S. Food and Drug Administration [FDA]
Gonadotropin-releasing hormone receptor (GnRHR) is a G-protein-coupled receptor (GPCR) and acts (through phospholipase C) to increase intracellular inositol trisphosphate and then release intracellular calcium stores. Cell-based GnRHR-Hek293 calcium influx assay is using HEK293 cells that have been genetically engineered to express the human GnRHR, which activity can be measured by calcium signaling. A compound/drug can activate (agonist) GnRHR that can be monitored by levels of intracellular calcium.
GnRHR-HEK293 cells developed by Codex Corp contain human GnRHR reporter gene, which was stably integrated into HEK 293 cells. The compound activation can be detected by fluorescence intensity via calcium flux assay. This cell line has been used to screen the Tox21 10K compound library to identify GnRHR agonists.
GnRHR-Hek293 cells were dispensed at 1500cells/4uL/well in 1536-well black wall/clear bottom plates using a multidrop dispenser. After the assay plates were incubated at a 37 C/5% CO2 incubator for 18 hours, 4 uL of Calcium Dye Solution was added to each well. The plates were incubated at 37 C for 1 hour. For agonist mode, 23 nL of compounds dissolved in DMSO, positive controls or DMSO only was transferred to the assay plate by a pin tool station. The fluorescence intensity in the plates was measured using FDSS 7000EX kinetic plate reader with a filter set of Ex/Em=480/540 for 3 min at 1 sec intervals. Each test compound was measured at 15 concentrations and in triplicates.

SMILES | Potency
C=CC(C)(CCC=C(C)C)OC(C)=O (stereo not given) | inactive
Cc1ccc(C(=O)O)o1 | inactive
CCCCCCC(=O)O | inactive
Oc1ccc(Cl)cc1Cc1cc(Cl)ccc1O | inactive
CCCCCCCCO | inactive
CC(=O)C(=O)O | inactive
CCCCCCCCCCCCCCCC(=O)O | inactive
Cc1cccc(Nc2cc(Cl)nc(SCC(=O)O)n2)c1C | inactive
CC1=C(C)S(=O)(=O)CCS1(=O)=O | inactive
CCCCC/C(C=O)=C\c1ccccc1 | inactive
O=Cc1ccc(CO)o1 | inactive
CC(C)=CCl | inactive
CCCCCCC(C)(C)S | inactive
CCCN(CCC)S(=O)(=O)c1ccc(C(=O)O)cc1 | inactive
C[Si](C)(C)N[Si](C)(C)C | inactive
CC(C)CC(C)CC(O)CC(C)C (stereo not given) | inactive
CCCCCCCC/C=C\CCCCCCCC(=O)O | inactive
COCc1c(C(C)C)nc(C(C)C)c(/C=C/[C@@H](O)C[C@@H](O)CC(=O)O)c1-c1ccc(F)cc1 | inactive
C=C(C)CC(C)(C)C | inactive
CCCCCCOC(C)=O | inactive

SMILES | Potency
c1ccc2[nH]cnc2c1 | inactive
c1ccc2c(c1)ccc1ccccc12 | inactive
CCC(O)OCCCOC (stereo not given) | inactive
C[C@]12C=CC(=O)C=C1CC[C@@H]1[C@@H]2[C@@H](O)C[C@@]2(C)[C@H]1CC[C@]2(O)C(=O)CO | inactive
Cc1cc(Cc2ccc(N)c(C)c2)ccc1N | inactive
COc1cc([C@H]2Oc3cc([C@H]4Oc5cc(O)cc(O)c5C(=O)[C@@H]4O)ccc3O[C@@H]2CO)ccc1O | inactive
CCCCOCCOCCSC#N | inactive
COCCCN | inactive
NCCCCCCN | inactive
CCO[Si](CCC#N)(OCC)OCC | inactive
CCNC(=S)NCC | inactive
C#CCN(C)Cc1ccccc1 | inactive
O=C(O)CCCCC1CCSS1 (stereo not given) | inactive
O=C1C(N(CO)C(=O)NCO)N(CO)C(=O)N1CO (stereo not given) | inactive
c1ccc2cc3c(ccc4ccccc43)cc2c1 | inactive
OCCOCCN1CCN(C(c2ccccc2)c2ccc(Cl)cc2)CC1 (stereo not given) | inactive
CC(=O)O[C@]1(C(C)=O)CC[C@H]2[C@@H]3C[C@H](C)C4=CC(=O)CC[C@]4(C)[C@H]3CC[C@@]21C | inactive
Oc1cccc(O)c1 | inactive
COC(=O)c1ccccc1O | inactive
CC(=O)Nc1c(I)c(NC(C)=O)c(I)c(C(=O)O)c1I | inactive
